Here are results for 14 compounds from PubChem BioAssay (NCI).

Test systems include HOP-62 NSCLC; NCI-H226 lung; NCI-H322M lung; NCI-H460 lung; HOP-92 NSCLC; NCI-H522 lung; A549/ATCC NSCLC; 786-0 renal; COLO 205 colon.
Common to all, as to assay: NCI-60 one-dose screen, 48 h (100 = growth as untreated, 0 = no growth, -100 = all killed)
Conditions in all cases: 10 µM unless noted

Several values for one entry are separate records, joined by “and”; a condition that tells them apart may be missing. Equal entries are not always repeated. About 83,000 compounds went through this panel and 20% of them were active in at least one assay; those are over-represented in the sample as a whole.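 Testing used 96-well plates and a 48-hour single-concentration exposure. Example: -40 means 40% of the starting cells died.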 Activity calls are given as the source filed them. The calls were made as follows: active = growth percent below 10; inactive = the rest.

With `CC1(C)C2CCC1(CS(=O)(=O)O)C(=O)C2` (stereo not drawn), the growth in the assay on HOP-62 NSCLC is 101% (inactive).
As for `c1ccc(N(c2ccccc2)c2ccccc2)cc1`, the growth in the assay on NCI-H226 lung was 104% (inactive); in the assay on NCI-H322M lung, 97.6% (inactive); in the assay on NCI-H460 lung, 111% (inactive); in the assay with HOP-92 NSCLC, 112% (inactive); with NCI-H522 lung, 95.9% (inactive); with A549/ATCC NSCLC it was 99% (inactive). In addition, the growth was 97.9% (inactive) with 786-0 renal and 113% (inactive) with COLO 205 colon.
Take `COc1ccc2cc3[n+](cc2c1OC)CCc1cc2c(cc1-3)OCO2`: the growth is 73.8% (inactive) and 79.5% (inactive) in the assay with NCI-H226 lung; 43.9% (inactive) and 85.4% (inactive) in the assay with HOP-62 NSCLC; 75.9% (inactive) and 88.9% (inactive) in the assay on NCI-H460 lung; 76.1% (inactive) and 20.6% (inactive) with HOP-92 NSCLC; 68.7% (inactive) and 53% (inactive) in the assay on NCI-H522 lung; 75.1% (inactive) and 59.4% (inactive) in the assay on A549/ATCC NSCLC. Further, the growth in the assay on 786-0 renal is 73.5% (inactive) and 66.9% (inactive); in the assay on COLO 205 colon, 59.5% (inactive) and 68.4% (inactive).
As for `COc1ccc(-c2cn[nH]c2-c2cc(OC)c(OC)c(OC)c2)cc1N`, the growth is 69.4% (inactive) and 50.2% (inactive) in the assay with NCI-H226 lung; 45.3% (inactive) and 36.2% (inactive) in the assay on NCI-H322M lung; 52.2% (inactive) and 35.6% (inactive) in the assay with HOP-62 NSCLC; 53.9% (inactive) and 22.5% (inactive) in the assay with HOP-92 NSCLC; 0.102% (active) and 3.18% (active) in the assay with NCI-H522 lung; 12.4% (inactive) and 23% (inactive) in the assay on A549/ATCC NSCLC. Besides, the growth in the assay with 786-0 renal is 18.1% (inactive) and 25.6% (inactive); in the assay with COLO 205 colon, -55.7% (active) and -53.2% (active).
For `CCN(CC)C(=O)c1cccnc1`, the growth in the assay with NCI-H226 lung was 110% (inactive); with NCI-H322M lung, 123% (inactive); in the assay on NCI-H460 lung, 111% (inactive); in the assay with HOP-92 NSCLC, 117% (inactive); in the assay with A549/ATCC NSCLC, 102% (inactive); with 786-0 renal, 99.4% (inactive). In the assay with COLO 205 colon, the growth was 115% (inactive).
Turning to `C1CCCCNCCC1`, the growth is 99.2% (inactive) in the assay on NCI-H226 lung; 111% (inactive) in the assay with NCI-H322M lung; 116% (inactive) with HOP-62 NSCLC; 118% (inactive) in the assay on NCI-H460 lung; 88.3% (inactive) in the assay with HOP-92 NSCLC; 115% (inactive) in the assay on NCI-H522 lung. For the same compound, the values for the growth with A549/ATCC NSCLC, in the assay with 786-0 renal and in the assay on COLO 205 colon were 105% (inactive), 109% (inactive) and 121% (inactive), respectively.
`O=C1OC(Oc2ccc(Br)cc2)(c2ccccc2)c2ccccc21` (stereo not drawn): the growth in the assay on NCI-H226 lung was 75.6% (inactive) and 83.7% (inactive); in the assay with NCI-H322M lung, 99.3% (inactive) and 127% (inactive); in the assay with HOP-62 NSCLC it was 113% (inactive) and 107% (inactive); in the assay on NCI-H460 lung, 91.3% (inactive) and 87.8% (inactive); with HOP-92 NSCLC it was 95.7% (inactive) and 65.6% (inactive); with NCI-H522 lung it was 69% (inactive). The growth in the assay with A549/ATCC NSCLC was 82.6% (inactive) and 88% (inactive); in the assay with 786-0 renal, 101% (inactive) and 73.2% (inactive); in the assay on COLO 205 colon, 105% (inactive) and 111% (inactive).
Take `OCCN1CCN(CCCN2c3ccccc3Sc3ccc(Cl)cc32)CC1`: the growth in the assay on NCI-H226 lung is 96% (inactive) and 110% (inactive); in the assay with NCI-H322M lung, 64.2% (inactive) and 77.5% (inactive); in the assay on HOP-62 NSCLC it was 61.4% (inactive) and 93.4% (inactive); with HOP-92 NSCLC, -2.25% (active); in the assay on A549/ATCC NSCLC, 69.8% (inactive) and 93.3% (inactive); in the assay on 786-0 renal it was 53.3% (inactive) and 71.3% (inactive). The growth in the assay with COLO 205 colon was -70.1% (active) and 73.3% (inactive).
For the compound `O=C(O)c1cc(C(=O)O)cc([N+](=O)[O-])c1`, the growth in the assay on NCI-H226 lung is 102% (inactive); with NCI-H322M lung, 105% (inactive); in the assay with NCI-H460 lung, 110% (inactive); in the assay on HOP-92 NSCLC, 111% (inactive); in the assay on NCI-H522 lung it was 94.3% (inactive); in the assay with A549/ATCC NSCLC, 106% (inactive). The values for the growth with 786-0 renal and in the assay on COLO 205 colon were 101% (inactive) and 110% (inactive), respectively.
In the case of `ClC/C=C/CSc1ncnc2nc[nH]c12`, the growth in the assay with NCI-H226 lung is 98.9% (inactive) and 123% (inactive); with NCI-H322M lung, 110% (inactive); in the assay on NCI-H460 lung it was 105% (inactive) and 106% (inactive); in the assay with HOP-92 NSCLC, 104% (inactive); in the assay on A549/ATCC NSCLC it was 101% (inactive) and 104% (inactive); with 786-0 renal, 106% (inactive) and 102% (inactive). In the assay on COLO 205 colon, the growth is 109% (inactive) and 116% (inactive).
For `CC(C)(O)Cn1cc(-c2ccc3nc(OC4CC4)ccc3c2)c2c(N)ncnc21`, the growth in the assay with NCI-H226 lung was 56.5% (inactive) and 26.5% (inactive); with NCI-H322M lung it was 96.7% (inactive) and 73.5% (inactive); in the assay on NCI-H460 lung, 88.5% (inactive) and 27.6% (inactive); in the assay on HOP-92 NSCLC it was 48% (inactive) and 32.8% (inactive); with NCI-H522 lung it was 67.1% (inactive) and 36.8% (inactive); in the assay with A549/ATCC NSCLC, 75.3% (inactive) and 51.3% (inactive). For the same compound, the growth is 89.1% (inactive) and 60.2% (inactive) in the assay with 786-0 renal; 91.3% (inactive) and 58.7% (inactive) in the assay with COLO 205 colon.
On to `c1ccc(NCc2ccc3c(c2)OCO3)cc1`, for which the growth in the assay with NCI-H226 lung was 103% (inactive) and 97.9% (inactive); in the assay with NCI-H322M lung, 114% (inactive) and 99.2% (inactive); in the assay on HOP-62 NSCLC, 93.7% (inactive) and 101% (inactive); with NCI-H522 lung it was 91.1% (inactive) and 95.6% (inactive); in the assay on A549/ATCC NSCLC it was 103% (inactive) and 95.3% (inactive); in the assay on 786-0 renal it was 102% (inactive) and 96.8% (inactive). For the same compound, the growth in the assay on COLO 205 colon was 113% (inactive) and 102% (inactive).
Take `CC(=O)C(/C=N/C(N)=O)=C(/C)O`: the growth in the assay on NCI-H226 lung is 111% (inactive); with NCI-H322M lung it was 113% (inactive); with NCI-H460 lung, 116% (inactive); in the assay with HOP-92 NSCLC it was 119% (inactive); in the assay with NCI-H522 lung, 99.6% (inactive); with A549/ATCC NSCLC it was 99.6% (inactive). Besides, the results for the growth with 786-0 renal and in the assay on COLO 205 colon were 104% (inactive) and 120% (inactive), respectively.
In the case of `N=C1N=C(N)CS1`, the growth in the assay with NCI-H226 lung is 96.9% (inactive); in the assay with HOP-62 NSCLC it was 107% (inactive); with NCI-H460 lung it was 103% (inactive); with HOP-92 NSCLC it was 99.5% (inactive); with NCI-H522 lung, 103% (inactive); in the assay on A549/ATCC NSCLC it was 96.6% (inactive). Further, the growth in the assay with 786-0 renal is 103% (inactive); in the assay with COLO 205 colon it was 113% (inactive).
